# In the library only some 12% were active in any assay of this set; here they are far more common.
# Pf growth 48h: Primary qHTS for delayed death inhibitors of the malarial parasite plastid, 48 hour incubation; Potency, µM (series often up to 28.7 µM), for inactives: top-dose activity change, negative = inhibition, most hits filed as inhibitors; 5.9% of 310,000 active; AID 504832, 2011; P. falciparum luciferase growth in erythrocytes, 48 h; also: % is scaled to controls: 0 for no effect and ±100 for the full control effect
#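 Compounds are pin-transferred into medium, infected erythrocytes (2% hematocrit, 0.1% parasitemia final) are added, and plates sit one parasite generation at 37 C in 5% CO2. Detection reagent is then added and luminescence measured.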
# AmpC inh detg: qHTS Inhibitors of AmpC Beta-Lactamase (assay with detergent); Potency, µM (series often up to 114 µM), for the others: at the highest dose activity change, negative = inhibition, actives largely listed as inhibitors; AID 485294, 2010; 0.041% of 370,000 active; AmpC hydrolysis of nitrocefin, absorbance 480 nm, 0.01% Triton; P00811;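 also: 0% = no-compound wells and -100% = no-enzyme wells; nearly all actives have a fitted effect of over 25% in size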
# Target sequence (P00811 whole entry, looked up): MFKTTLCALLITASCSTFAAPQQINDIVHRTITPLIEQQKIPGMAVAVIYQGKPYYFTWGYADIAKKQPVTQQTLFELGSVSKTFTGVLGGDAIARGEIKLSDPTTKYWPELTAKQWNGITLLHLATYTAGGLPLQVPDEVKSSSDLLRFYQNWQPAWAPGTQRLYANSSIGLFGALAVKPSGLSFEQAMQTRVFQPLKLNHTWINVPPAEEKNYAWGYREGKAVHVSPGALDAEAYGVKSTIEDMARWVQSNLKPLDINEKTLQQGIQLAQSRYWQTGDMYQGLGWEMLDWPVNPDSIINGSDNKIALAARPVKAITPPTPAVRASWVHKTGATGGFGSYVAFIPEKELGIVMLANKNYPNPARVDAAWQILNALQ
#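 AmpC (5.3 nM in the dispensed reagent) in 20 mM phosphate pH 7.0 with 0.01% (detergent screen) or 0.0001% Triton X-100 was preincubated with compounds for 15 min at room temperature. Nitrocefin was then added from an 800 uM solution, and hydrolysis was followed at 480 nm.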
# AmpC inh no detg: qHTS Inhibitors of AmpC Beta-Lactamase (assay without detergent); Potency, µM (top dose mostly 57.1 µM), without a hit: at the top dose activity change, negative = inhibition, actives largely listed as inhibitors; AmpC nitrocefin hydrolysis, absorbance 480 nm, 0.0001% Triton; 0.52% of 330,000 active;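 also: plate controls were no compound for no effect and no enzyme for full effect; nearly all actives have a fitted effect of over 20% in size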
#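 20 mM phosphate pH 7.0 + 0.01% (detergent screen) or 0.0001% Triton X-100; 5.3 nM AmpC reagent; cpd preinc 15 min RT; nitrocefin (800 uM stock) to start; A480 q20 s × 4 min; Activity was normalised to no-enzyme and no-compound control wells.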
# SARS PLP yeast: qHTS of Yeast-based Assay for SARS-CoV PLP; S. cerevisiae expressing SARS-CoV PLpro, growth rescue; Potency, µM (titrated, usually from 32.9 µM), without a hit: top-dose activity, positive = growth rescue, actives largely listed as activators; 0.19% of 330,000 active; calls by dose curve; also: 0% is about no effect; nearly all actives have a fitted effect of over 55% in size
# Sm TGR block: qHTS Assay for the Inhibitors of Schistosoma Mansoni Peroxiredoxins | purified TGR, DTNB reduction, TNB absorbance 405 nm | Potency, µM (top dose mostly 114 µM), inactives show at the highest dose activity change, negative = inhibition, hits mostly inhibitors | 3% of 360,000 active | AID 485364, 2010; also: % is scaled to controls: 0 for no effect and ±100 for the full control effect; nearly all actives have a fitted effect of over 60% in size
#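 TGR 20 nM + NADPH 100 uM (dispensed conc.), cpd preinc 15 min RT; start with NADPH (500 uM addition) then DTNB (15 mM addition). Kinetic TNB absorbance, 405 nm filter. Four-parameter Hill fit across titration.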
# Pf growth 96h: Primary qHTS for delayed death inhibitors of the malarial parasite plastid, 96 hour incubation. Potency, µM (top dose mostly 28.7 µM), for the others: at the top dose activity change, negative = inhibition, hits mostly inhibitors. P. falciparum luciferase reporter growth, 96 h. AID 504834, 2011. 6.9% of 320,000 active; also: % is scaled to controls: 0 for no effect and ±100 for the full control effect
#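 P. falciparum expressing integrated firefly luciferase, in erythrocytes at 2% hematocrit, 0.05% parasitemia, incubated with compounds 96 h at 37 C, 5% CO2. Growth inhibition read as loss of luminescence; two-generation exposure targets delayed-death apicoplast inhibitors.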
# * = called active by the depositor; u = inconclusive; x = no result given; [ ] = remark or other dose. Unless noted, calls follow the shape of the dose curve; as a rule, active = well fitted curve in the direction sought with a large enough effect; inconclusive = small, poorly fitted or top-dose-only effect, or another doubt; inactive = no such curve, though single readings can be large; an effect the other way counts as inactive or inconclusive. Potency is read from the fitted curve at half-maximal effect.
SMILES,Pf growth 48h,AmpC inh detg,AmpC inh no detg,SARS PLP yeast,Sm TGR block,Pf growth 96h
Cc1nc(SCC(=O)NCc2ccco2)nc(C)c1C,-9%,4%,-9%,1%,22µM*,-9%
CCOc1cc(NS(=O)(=O)c2ccccc2)c(OCC)cc1NC(=O)c1ccco1,-13%,0%,-4%,-3%,32µM*,x
O=C(CN1CCN(S(=O)(=O)c2cccs2)CC1)NCC1CCCCC1,u,-6%,38%,1%,-4%,u
O=C(Nc1cccc(Br)c1)c1ccc(Cl)c(S(=O)(=O)N2CCOCC2)c1,6.6µM*,11%,-19%,-6%,2%,-3%
CCc1ccccc1NC(=O)Cn1c(=O)n(Cc2ccc(OC)cc2)c(=O)c2oc3ccccc3c21,x,-1%,x,x,1%,x
Cc1ccccc1C1c2[nH]c3ccccc3c2C[C@H]2C(=O)N(c3ccccc3C(=O)NCCN3CCOCC3)C(=O)N12 (some centres not stated),u,-10%,346%,-7%,2%,u
CCN(c1ccccc1)S(=O)(=O)c1ccc(Cl)c(NC(=O)CN2CCCCCC2)c1,5.9µM*,u,-2%,0%,-3%,u
CN(CC(=O)NCc1ccc(F)cc1)S(=O)(=O)c1ccc(Br)s1,-10%,-2%,-9%,-2%,0%,-23%
O=C(CCc1ccccc1)NC(NC(=S)Nc1cccc(Cl)c1)C(Cl)(Cl)Cl (configuration not stated),u,-5%,-36%,6%,-11%,9.3µM*
CCOc1ccc(OCC)c(NC(=O)c2ccc(CNc3c(N4CCCC4)c(=O)c3=O)cc2)c1,12µM*,-9%,-13%,0%,-18%,u
C=CCc1cccc(CNc2ccc(Br)cc2)c1O,12µM*,6%,-40%,-4%,0%,u
O=C1CC(c2ccc(O)c(O)c2)Oc2c1ccc(O)c2O (configuration not stated),u,-5%,-46%,2%,56µM*,2.1µM*
Cc1nn2cc(-c3ccccc3)nc2[nH]c1=O,u,-4%,-16%,-8%,8%,0.66µM*
COc1ccc(S(=O)(=O)N(C)c2ccc(C(=O)N3CCCC3)cc2)cc1OC,-7%,-1%,50%,3%,-12%,7%
Brc1ccc(C2=CC(c3cccs3)n3ncnc3N2)cc1 (configuration not stated),u,-7%,10µM*,-19%,22µM*,-21%
Cc1ccc(C(=O)N/N=C/c2ccc(-c3ccc(Br)cc3[N+](=O)[O-])o2)o1,9.3µM*,4%,-36%,-3%,50µM*,u
COc1cccc(N/C(SCc2ccccc2Cl)=C(/C#N)C(=O)NCc2cccs2)c1,10µM*,-10%,-36%,21%,-14%,u
CCCCS(=O)(=O)N1CCCC(C(=O)NCC2CCCO2)C1 (configuration not stated),19%,u,-2%,24%,-9%,0%
Cc1ccc(NC(=O)CC(=O)Nc2ccc(C)cc2C)c(C)c1,8%,-2%,-15%,0%,10%,0%
COc1cccc(N(CC(=O)NC2CCCCC2)C(=O)CCC(=O)Nc2nc(C)cs2)c1,u,6%,104%,2%,-1%,0%
CCNc1nc2c(c(=O)n(C)c(=O)n2C)n1CCCc1ccccc1,6%,-3%,-22%,3%,-1%,-7%
CN(CC(=O)O)c1ccc(S(=O)(=O)N2CCOCC2)cc1[N+](=O)[O-],2.6µM*,3%,-24%,-2%,-14%,95%
CCOc1ccc(C(C)=O)cc1N1C(=O)C2C3C=CC(O3)C2C1=O (configuration not stated),0%,0%,-12%,-41%,0.71µM*,-56%
CCSC1=C(C#N)C(c2ccc(C)o2)CC(=O)N1 (configuration not stated),1%,2%,-15%,-1%,-32%,28%
CC1Sc2ccc(S(=O)(=O)N(C)Cc3ccccc3)cc2NC1=O (configuration not stated),-2%,0%,227%,-5%,3%,u
SMILES,Pf growth 48h,AmpC inh detg,AmpC inh no detg,SARS PLP yeast,Sm TGR block,Pf growth 96h
CCOc1ccc(C2CC(=O)Nc3nc(SCc4ccccc4C)[nH]c(=O)c32)cc1OC (configuration not stated),x,1%,x,x,0%,x
Cc1nn(-c2ccccc2)c2c1N(CC(=O)N1CCN(c3ccccc3F)CC1)C(=O)CS2,x,-3%,x,x,-9%,x
Cc1c(C(=O)N2CCC[C@H]2C(N)=O)oc2c(F)cccc12,13%,-1%,-10%,-1%,0%,159%
CCCSc1nc(SCC(=O)NCc2ccccc2)c2c3c(sc2n1)COC(C)(CC)C3 (configuration not stated),u,1%,-1%,5%,9%,15µM*
O=S(=O)(c1cccs1)N1CCN(c2ccccc2)CC1,21%,u,-18%,-3%,5%,2%
CCOc1ccccc1NC(=O)COc1coc(CN2CCc3ccccc32)cc1=O,12µM*,-14%,62%,-3%,-15%,u
CC(=O)c1ccc(N2CCN(C(=O)C3CCCN(S(=O)(=O)c4c(C)[nH]c(=O)[nH]c4=O)C3)CC2)cc1 (configuration not stated),-17%,1%,-20%,0%,-6%,-13%
COc1ccc(NC(=O)c2ccco2)cc1NC(=O)c1cc(Cl)ccc1OC,x,15%,x,x,-3%,x
CCc1ccc(CNC(=O)c2cc(=O)[nH]c3ccc(S(=O)(=O)N4CCCCC4)cc23)cc1,x,4%,x,x,4%,x
Cc1ccc2c(c1)-n1c(nc3ccccc3c1=O)C(Cc1ccc(O)cc1)NC2=O (configuration not stated),x,x,-8%,1%,x,x
Cc1cc2oc(=O)cc(CN(C)Cc3ccccc3)c2cc1C(C)C,13µM*,4%,-5%,-6%,2%,u
C/C(=N\OC(=O)Nc1ccc(Cl)cc1)c1ccc(F)c(F)c1,x,-13%,-46%,-7%,2%,26%
CCN(CC)S(=O)(=O)c1ccc(N2CCCC2)c(NC(=O)c2ccccc2OC)c1,u,-5%,18%,-1%,-5%,10µM*
Cc1cc(Br)ccc1SCC(=O)OCC(=O)NCc1ccco1,19%,2%,-11%,-3%,25µM*,31%
